The panel holds about 83,000 compounds, 20% with a hit somewhere; the sample as a whole holds those more often.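 How to read the values: 0–100, growth inhibition (40 = 60% inhibited); 0, no net growth; -100 to 0, cell death (-40 = 40% of starting cells died; -100 = all dead).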 The source made the active and inactive calls. How the source made its calls: active means growth percent below 10; inactive means the rest.
Experiments:
Assay in all cases: NCI-60 one-dose screen, 48 h (100 = growth as untreated, 0 = no growth, -100 = all killed)
[1] = tested on: NCI-H23 lung; conditions: 10 µM unless noted
[2] = tested on: NCI-H226 lung; conditions: 10 µM unless noted
[3] = tested on: NCI-H322M lung; conditions: 10 µM unless noted
[4] = tested on: HOP-62 NSCLC; conditions: 10 µM unless noted
[5] = tested on: NCI-H460 lung; conditions: 10 µM unless noted
[6] = tested on: HOP-92 NSCLC; conditions: 10 µM unless noted
[7] = tested on: NCI-H522 lung; conditions: 10 µM unless noted
[8] = tested on: A549/ATCC NSCLC; conditions: 10 µM unless noted
[9] = tested on: 786-0 renal; conditions: 10 µM unless noted
[10] = tested on: COLO 205 colon; conditions: 10 µM unless noted
[11] = tested on: DU-145 prostate; conditions: 10 µM unless noted
[12] = tested on: K-562 leukemia; conditions: 10 µM unless noted
[13] = tested on: MALME-3M melanoma; conditions: 10 µM unless noted
[14] = tested on: MDA-MB-231 breast; conditions: 10 µM unless noted
[15] = tested on: SF-268 CNS; conditions: 10 µM unless noted
[16] = tested on: SF-295 CNS; conditions: 10 µM unless noted
[17] = tested on: SF-539 CNS; conditions: 10 µM unless noted
[18] = tested on: UACC-257 melanoma; conditions: 10 µM
[19] = tested on: M14 melanoma; conditions: 10 µM unless noted
[20] = tested on: RXF 393 renal; conditions: 10 µM unless noted

Measured: growth

COc1ccc(C2CC(c3cccs3)=NN2c2ccc(S(=O)(=O)NC(=O)Nc3ccc(C)cc3)cc2)cc1 (stereo unspecified)
inactive: [1] 98.5% | [2] 110% | [3] 104% | [4] 76.9% | [5] 103% | [6] 84.9% | [7] 91.5% | [8] 102% | [9] 104% | [11] 102% | [12] 114% | [13] 40.6% | [14] 117% | [15] 95.6% | [16] 100% | [17] 98.3% | [18] 40.9% | [19] 58.4%
active: [10] -54.6%

CC(=O)Nc1nc(C(=O)N2N=C(C)/C(=C/c3ccc(Cl)cc3)C2=O)cs1
inactive: [1] 102% | [2] 106% | [3] 99% | [4] 97% | [5] 105% | [6] 95.7% | [7] 44.7% | [8] 103% | [9] 100% | [10] 104% | [11] 103% | [12] 106% | [13] 93.1% | [14] 110% | [15] 96.2% | [16] 98.2% | [17] 107% | [18] 94% | [19] 96.7%

CSc1nc(-c2cc3ccccc3o2)cc(-c2ccc(Cl)cc2)c1C#N
active: [16] 9.92% | [17] -7.47%
inactive: [1] 44.8% | [2] 39.1% | [3] 82.2% | [4] 69.8% | [5] 24% | [6] 10.3% | [7] 25.6% | [8] 32% | [9] 90.3% | [10] 42.7% | [11] 68.5% | [12] 63.4% | [13] 89.3% | [14] 27.8% | [15] 51.7%

COc1cc(CCn2nnc3c(NCCCCO)ncnc32)cc(OC)c1
inactive: [1] 94.5% | [2] 99.3% | [3] 99.3% | [4] 113% | [5] 105% | [6] 83.8% | [7] 111% | [8] 101% | [9] 105% | [10] 109% | [11] 104% | [12] 116% | [13] 111% | [14] 120% | [15] 105% | [16] 105% | [17] 111% | [18] 103% | [19] 90.3%

c1cncc(CNc2ccccc2-c2nnc(Nc3ccc4c(c3)OCCO4)o2)c1
inactive: [1] 20.9% | [3] 49.6% | [4] 32.5% | [6] 136% | [8] 31.8% | [9] 42.4% | [12] 14.2% | [13] 80.2% | [14] 26.4% | [15] 18.7% | [16] 12.2% | [19] 12.7%
active: [2] 7.4% | [5] 4.61% | [7] -28.3% | [10] -21.9% | [11] -5.96% | [17] 4.68%

CCN1C(=O)N(CC)C2C1NN=c1s/c(=C\c3ccccn3)c(=O)n12 (stereo unspecified)
inactive: [1] 34.5% | [2] 92.2% | [3] 45.8% | [4] 11.6% | [6] 37.3% | [7] 15.1% | [8] 32.5% | [9] 22.3% | [13] 22.4% | [14] 45.5% | [15] 74.2% | [19] 13%
active: [5] 8.89% | [10] -2.81% | [11] 9.45% | [12] 8.75% | [16] 3.21% | [17] -19.8%

CCC#CC[C@H]1C/C=C2/C(=O)C=C[C@@H]2C/C=C\CCCC(=O)O1
active: [2] -26.6% | [4] -3.46% | [5] -38.1% | [6] -5.7% | [7] -29% | [8] 0.732% | [9] -37.9% | [10] -22.7% | [11] 9.38% | [12] 2.38% | [13] 1.52% | [20] -65.4% | [15] 5.57% | [16] 4.47% | [17] 8.07% | [19] 2.84%
inactive: [1] 20.4% | [3] 45.4% | [14] 16.1%

CCCCCCCC/C=C\CCCCCCCCOc1ccccc1CCOP(=O)(O)OCC[N+](C)(C)C
active: [5] 9.07%
inactive: [1] 90.2% | [2] 95.6% | [3] 106% | [4] 42.1% | [6] 30.3% | [7] 39.4% | [8] 48.9% | [9] 82.4% | [10] 58.4% | [11] 86.6% | [12] 72.7% | [13] 93% | [14] 73.9% | [15] 44.9% | [16] 69.2% | [17] 84.8%

O=C(Nc1cc(C(F)(F)F)cc(C(F)(F)F)c1)Nc1ccc(OCc2nnc(-c3ccc(Cl)cc3)o2)c(F)c1
inactive: [3] 19.3% | [4] 10.3% | [8] 10.5% | [9] 15.1% | [11] 23.8% | [12] 16.1% | [15] 25.6% | [17] 10.5%
active: [1] -5.96% | [2] 6.03% | [5] 6.63% | [6] -11.9% | [7] -22.8% | [10] -84.7% | [13] -3.82% | [14] -17% | [16] 8.71% | [18] 2.65%

CC(C)(C)c1cc(-c2nc3ccc(N4CCN(CCO)CC4)cc3[nH]2)cc(C(C)(C)C)c1O
active: [5] 4.48% | [10] -57.2% | [12] -24.2% | [13] -26.4%
inactive: [1] 96.3% | [2] 99% | [3] 82.3% | [4] 72.6% | [6] 45.2% | [7] 74% | [8] 43.1% | [9] 52% | [11] 70.5% | [14] 39.2% | [15] 68.3% | [16] 98.2% | [17] 55.3%

C=CCc1cc(Cl)cc2c(OC(C)=O)c(C(C)=O)c(-c3ccccc3)nc12
inactive: [1] 91.8% | [2] 103% | [3] 106% | [4] 89.2% | [5] 106% | [6] 105% | [7] 96.4% | [8] 102% | [9] 107% | [10] 108% | [11] 112% | [12] 109% | [13] 104% | [14] 90.7% | [20] 130% | [15] 109% | [16] 114% | [17] 110% | [19] 104%

CCC(=O)Nc1ccccc1C#C/C=C\C#Cc1ccccc1SC
inactive: [1] 79.9% | [2] 76.4% | [3] 101% | [4] 66.5% | [5] 28.6% | [6] 48.1% | [7] 84.4% | [8] 62.4% | [9] 87.7% | [10] 66.2% | [11] 77.3% | [12] 56% | [13] 76.8% | [14] 47.9% | [15] 63.9% | [16] 59.8% | [17] 60.1% | [19] 59.9%

COc1cc(OC)cc(-c2n[nH]nc2-c2ccc3c(c2)OCO3)c1
active: [7] -41.5% | [10] -61.2% | [16] 1.21% | [17] -31%
inactive: [1] 30.1% | [2] 92.1% | [3] 55.5% | [4] 30.3% | [5] 12% | [6] 57% | [8] 28.9% | [9] 40% | [11] 25.1% | [12] 16.7% | [13] 67.7% | [14] 18.9% | [15] 52% | [18] 71.4% | [19] 14.5%

COc1ccc(-c2nnc(COc3ccc(NS(=O)(=O)c4ccc(OC)cc4)cc3F)o2)cc1
inactive: [1] 56.6% | [2] 57.9% | [3] 83.6% | [4] 93.9% | [5] 77.8% | [6] 70.9% | [7] 49.2% | [8] 62.8% | [9] 74.8% | [10] 70.6% | [11] 80.8% | [12] 55.8% | [13] 78.6% | [14] 82.7% | [15] 84.6% | [16] 67.8% | [17] 80.5% | [18] 74.9% | [19] 78.2%

Cc1ccc(S(=O)(=O)N2CCC(C(=O)Nc3ccc(F)cc3F)CC2)cc1
inactive: [1] 95.8% | [2] 87.9% | [3] 112% | [4] 96.2% | [5] 107% | [6] 82.2% | [7] 102% | [8] 91.8% | [9] 89.9% | [10] 99.3% | [11] 97.4% | [12] 91.7% | [13] 104% | [14] 87.1% | [15] 111% | [16] 81.8% | [17] 97.5%

c1ccc(CCn2nnc3c(Nc4ccc(N5CCOCC5)cc4)ncnc32)cc1
inactive: [1] 102% | [2] 90.2% | [3] 106% | [4] 91.1% | [5] 89% | [7] 80.2% | [8] 74.1% | [9] 87.1% | [10] 90.1% | [11] 105% | [12] 27.1% | [13] 69.2% | [14] 78.4% | [15] 107% | [16] 94.1% | [17] 82.2% | [18] 68.6% | [19] 44%
active: [6] -2.53%

CC1CCN(C(=O)CSc2nc3sc4c(c3c(=O)[nH]2)CCCC4)CC1
inactive: [1] 113% | [2] 100% | [3] 104% | [4] 103% | [5] 120% | [6] 88.2% | [7] 89.9% | [8] 106% | [9] 110% | [10] 112% | [11] 101% | [12] 86.1% | [13] 109% | [14] 105% | [20] 117% | [15] 113% | [16] 88.4% | [17] 98.2% | [19] 109%
